In the library only some 11% were active in any assay of this set; here they are far more common.
Gal4-VP16 FLuc – Gal4-VP16 reporter inhibition counter-screen | Drosophila S2 Gal4-VP16 UAS-luciferase, luminescence, 20 h | Potency, µM (doses to about 53.6 µM), without a hit: at the top dose activity, negative = inhibition, hits mostly inhibitors | 3.5% of 310,000 active;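 further: Gal4-VP16 expression switched on by copper sulfate through the metallothionein promoter; potency means the concentration at half of the fitted maximal effect; on the % scale 0 is the no-effect control and ±100 the full control effect; nearly all actives have a fitted effect of over 50% in size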
RORgamma inh – ROR gamma (mouse) transcription inhibition | Drosophila S2 Gal4-RORgamma UAS-luciferase reporter, 20 h | P51450 | 5.4% of 310,000 active | Potency, µM (highest dose often 53.6 µM), for inactives: top-dose activity change, negative = inhibition, hits mostly inhibitors; further: potency means the concentration at half of the fitted maximal effect; on the % scale 0 is the no-effect control and ±100 the full control effect; nearly all actives have a fitted effect of over 60% in size
Target sequence (P51450 whole entry, looked up, the tested form may be a part): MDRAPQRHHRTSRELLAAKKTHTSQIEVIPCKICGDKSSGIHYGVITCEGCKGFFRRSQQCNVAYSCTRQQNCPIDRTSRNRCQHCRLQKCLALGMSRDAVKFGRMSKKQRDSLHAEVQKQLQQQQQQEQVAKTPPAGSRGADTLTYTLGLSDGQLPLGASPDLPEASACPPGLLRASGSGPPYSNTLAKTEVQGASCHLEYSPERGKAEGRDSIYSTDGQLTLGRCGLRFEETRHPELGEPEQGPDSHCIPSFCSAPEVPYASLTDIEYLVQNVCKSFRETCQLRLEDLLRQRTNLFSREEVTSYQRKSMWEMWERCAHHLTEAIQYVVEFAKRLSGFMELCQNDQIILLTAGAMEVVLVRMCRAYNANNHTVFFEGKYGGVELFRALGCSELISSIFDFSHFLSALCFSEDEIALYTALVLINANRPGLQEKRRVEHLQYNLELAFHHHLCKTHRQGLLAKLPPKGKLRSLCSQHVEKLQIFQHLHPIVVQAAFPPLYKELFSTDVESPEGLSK
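In this cell-based reporter format, copper sulfate (700 uM final) drives Gal4–ROR gamma fusion expression from a metallothionein promoter in Drosophila Schneider cells; compounds preincubated 1 hr, reporter read after 20 hr at ambient temperature.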
SW480 rerep – DNA re-replication induction in SW480 cells. SW480 DNA re-replication, Hoechst DNA content imaging, 48 h. Potency, µM (top dose mostly 46.1 µM), for the others: top-dose re-replication activation, usual class: activators. 1.8% of 340,000 active. AID 624297; further: potency means the concentration at half of the fitted maximal effect; % of control where 0% means no effect; nearly all actives have a fitted effect of over 55% in size
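Readout is total intensity of Hoechst-stained nuclei, excited at 405 nm and collected at 500-530 nm. Compound treatment lasted 48 hr at 37 C in 5% CO2 before staining.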
MCF10A rerep – induces DNA re-replication in MCF 10a normal breast cells. 2.9% of 350,000 active. Potency, µM (doses to about 46.1 µM), without a hit: top-dose activity, positive = re-replication, actives largely listed as activators. MCF 10A DNA re-replication, Hoechst nuclear intensity, 48 h. AID 624296; further: potency means the concentration at half of the fitted maximal effect; % of control where 0% means no effect; nearly all actives have a fitted effect of over 50% in size
IL-1B inflam inh – inhibitors of inflammasome signaling (IL-1 beta secretion); THP-1 LPS/ATP IL-1B secretion, AlphaLISA, 16 h; active compounds read low; activity change, % at 57.5 µM; 4.7% of 360,000 active; AID 743279; in the data active means activity change below about -50%; inconclusive means mostly about -30% to -49%; further: on the % scale 0 is the no-effect control and ±100 the full control effect
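Secreted IL-1B measured by AlphaLISA bead assay after 16 h compound exposure of THP-1 cells; compounds (final up to 57.5 uM) added 1 h before LPS (250 ng/mL) and ATP (1.25 mM) stimulation; lower signal means less secretion.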
The depositor's hits bear a star; ! = repeats disagree; [ ] = another dose, or the depositor's remark. Unless noted, the call rests on the fitted dose curve; in most records, active means well fitted curve in the direction sought with a large enough effect; inconclusive means small, poorly fitted or top-dose-only effect, or another doubt; inactive means no such curve, though single readings can be large; an effect the other way counts as inactive or inconclusive.

For Cc1nc2c(c3c1[nH]c1ccccc13)C(=O)CC(C)(C)C2 the results were Gal4-VP16 FLuc -4%, RORgamma inh 4%, SW480 rerep inconclusive, MCF10A rerep 23µM* and IL-1B inflam inh 19.
Screening Fc1cccc(CO/N=C/c2c(-c3ccccc3)nc3ccc(Cl)cn23)c1 returned Gal4-VP16 FLuc 8%, RORgamma inh 5%, SW480 rerep 2%, MCF10A rerep inconclusive and IL-1B inflam inh 1.
Oc1cccc(Nc2nc(NCC3CCCO3)c3ccccc3n2)c1 (centres undefined) was read as Gal4-VP16 FLuc inconclusive, RORgamma inh 3%, SW480 rerep 6% and MCF10A rerep 15µM*.
Screening CSc1ccccc1NC(=O)CN1c2ccccc2CC1C (centres undefined) returned Gal4-VP16 FLuc -7%, RORgamma inh 3%, SW480 rerep 8.2µM*, MCF10A rerep inconclusive and IL-1B inflam inh 0.
For COc1cccc(NC(=O)CCC(=O)Nc2cc(OC)c(NC(=O)c3cccs3)cc2OC)c1 the results were Gal4-VP16 FLuc 0%, RORgamma inh 20%, SW480 rerep -139%, MCF10A rerep 9% and IL-1B inflam inh 21.
Cc1ccc(N2C(=O)CC(Sc3ncccn3)C2=O)cc1C (centres undefined) was read as Gal4-VP16 FLuc inconclusive, RORgamma inh 13µM*, SW480 rerep -1%, MCF10A rerep 0% and IL-1B inflam inh -7.
`O=C1CCC(C(=O)OC(C(=O)c2c[nH]c3ccccc23)c2ccccc2)=NN1` (centres undefined) gave Gal4-VP16 FLuc 7.1µM*, RORgamma inh 33%[10 µM], SW480 rerep -4%, MCF10A rerep 2% and IL-1B inflam inh 2.
CCOC(=O)CS(=O)(=O)c1nc(-c2ccc(F)cc2)cc(C(F)(F)F)n1 was read as Gal4-VP16 FLuc 5µM*, RORgamma inh 5.6µM*, SW480 rerep 21%, MCF10A rerep 3.7µM* and IL-1B inflam inh -119*.
For CN1CCN(NC(=O)c2cn(-c3ccccc3)nc2-c2cccc(Br)c2)CC1 the results were Gal4-VP16 FLuc -19%, RORgamma inh -30%, SW480 rerep -7%, MCF10A rerep 12% and IL-1B inflam inh -136*.
For CC(=O)Nc1nc(NCc2ccccc2Cl)n(-c2ccccc2)n1 the results were Gal4-VP16 FLuc -12%, RORgamma inh -18%, SW480 rerep -11%, MCF10A rerep -10% and IL-1B inflam inh -12.
`COc1ccc(N2CCN(C(=O)c3cc(C4CC4)nn3-c3ccccc3)CC2)cc1` gave SW480 rerep inconclusive, MCF10A rerep 15% and IL-1B inflam inh 5.
Oc1ccc(-c2cn3cc(C(F)(F)F)ccc3n2)cc1 was read as Gal4-VP16 FLuc 8.9µM*, RORgamma inh 2.2µM*, SW480 rerep -2%, MCF10A rerep 19% and IL-1B inflam inh -14.
Nc1[nH]c(=O)nc(Nc2ccccc2)c1N=O was read as SW480 rerep -1%, MCF10A rerep 11% and IL-1B inflam inh 27.
`COc1ccc(NS(=O)(=O)c2ccc(-c3coc(C)n3)cc2)cc1` gave Gal4-VP16 FLuc -16%, RORgamma inh inconclusive, SW480 rerep -44%, MCF10A rerep 2% and IL-1B inflam inh 11.
Cc1ccc2oc(C(=O)Nc3cc(C)on3)c(C)c2c1 was read as SW480 rerep 4%, MCF10A rerep -4% and IL-1B inflam inh -8.
Screening CCOC(=O)CCN1C(=O)[C@H]2[C@H]3[C@H](O)[C@H](O)C/C(=N/NC(=O)OCc4ccc(OC)cc4)[C@H]3CC[C@@H]2C1=O returned Gal4-VP16 FLuc 0%[10 µM] and RORgamma inh 12%[10 µM].
For COC1=CC(=O)OC(c2cccc(Cl)c2)C1 (centres undefined) the results were IL-1B inflam inh -11.
Screening CCNC(=S)NNC(=S)NCc1ccccc1 returned Gal4-VP16 FLuc inconclusive, RORgamma inh 7.1µM*, SW480 rerep inconclusive, MCF10A rerep -4% and IL-1B inflam inh -5.
`CCNC(=S)Nc1ccc(OCC)cc1` gave Gal4-VP16 FLuc inconclusive, RORgamma inh 13µM*, SW480 rerep -6%, MCF10A rerep 0% and IL-1B inflam inh 0.
CSc1ccc(Cl)c(C(=O)NCCOc2cc(C)ccc2C(C)C)c1 was read as Gal4-VP16 FLuc 5%, RORgamma inh 13%, SW480 rerep 2%, MCF10A rerep -8% and IL-1B inflam inh -72*.
For C#CCn1cc2c(c1-c1ccccc1)c(=O)n(C)c(=O)n2C the results were IL-1B inflam inh 17.
O=[N+]([O-])c1cccc(-c2ccc(/C=N/Nc3nc(N4CCCCC4)nc(N4CCCCC4)n3)o2)c1 was read as Gal4-VP16 FLuc -6%, RORgamma inh 10µM*, SW480 rerep 2%, MCF10A rerep -14% and IL-1B inflam inh -14.
For Cc1cccc(C2=NN(c3ccc(Br)cc3)[C@@H](C(=O)N3CCOC3=O)[C@@H]2c2ccc([N+](=O)[O-])cc2)c1 the results were Gal4-VP16 FLuc -8%[40.7 µM], RORgamma inh -1%[40.7 µM], SW480 rerep -1%, MCF10A rerep -19% and IL-1B inflam inh -20.
Screening CCN(CC)c1ccc(C(=S)N2CCN(c3ccccc3)CC2)cc1 returned Gal4-VP16 FLuc inconclusive, RORgamma inh 13µM*, SW480 rerep -3%[9.22 µM], MCF10A rerep -33% and IL-1B inflam inh -24.
CCCCC(C)Sc1nc2c([nH]1)c(=S)n(C)c(=O)n2C (centres undefined) was read as SW480 rerep 15%, MCF10A rerep inconclusive and IL-1B inflam inh -99*.
`CCc1nc2ccc(C(=O)NCCCn3ccnc3)cn2c1N(C)Cc1cccs1` gave IL-1B inflam inh -24.
For Cc1cc2oc3cc(NCCC4CCCN4C)ccc3c(=O)c2cc1C (centres undefined) the results were SW480 rerep inconclusive, MCF10A rerep 16µM* and IL-1B inflam inh -85*.
COc1ccc(OC)c(C(=O)CN2CCN(S(=O)(=O)c3ccc(Br)cc3)CC2)c1 was read as Gal4-VP16 FLuc inconclusive, RORgamma inh inconclusive, SW480 rerep inconclusive, MCF10A rerep 23µM* and IL-1B inflam inh -12.
Screening COc1ccc(C(=O)C[n+]2ccc3c(c2)nc(-c2ccccc2)n3C)cc1 returned Gal4-VP16 FLuc -7%, RORgamma inh 32%, SW480 rerep -3%, MCF10A rerep 18% and IL-1B inflam inh -22.
O=[N+]([O-])c1nn(-c2ccc3c(c2)OCCO3)n(O)c1=NC1CCN(Cc2ccccc2)CC1 was read as Gal4-VP16 FLuc inconclusive, RORgamma inh -21%, SW480 rerep 7.3µM*, MCF10A rerep 15% and IL-1B inflam inh 5.
Screening CCC1C(C#N)=C(SCC(N)=O)NC2=C1C(=O)CC(C)(C)C2 (centres undefined) returned Gal4-VP16 FLuc 3%, RORgamma inh 6%, SW480 rerep -5%, MCF10A rerep -6% and IL-1B inflam inh 15.
